# According to PubChem BioAssay AID493065 (National Center for Advancing Translational Sciences (NCATS), 2011):
# The other results are listed elsewhere or left out. Records with an inconclusive call do not appear. Values without a mark were called inactive. Calls come from the whole dose curve; as a rule, active = well fitted activation curve with a large enough effect; inconclusive = small, poorly fitted or top-dose-only effect; inactive = flat fitted curve, though single readings scatter.
# Experiment: Parental Cell Counter Screen Assay for Epigenetic Modulators: Hit Validation
# Conditions: mouse c127i parental cells, 30 h, active compounds read high, concentration not given here
# From the text: NIH Molecular Libraries Screening Centers Network [MLSCN] NIH Chemical Genomics Center [NCGC] MLSCN Grant: 1 X01 MH079860-01 Assay Provider: Elisabeth D. Martinez, University of Texas SW Medical Center NCGC Assay Overview: This assay is a counter screen for the Locus Derepression (LDR) assay (PubChem AID 1865). The LDR assay detects the derepression of a GFP reporter that is stably integrated in a region of the genome of murine c127i mammary cells that is presumably silenced. Compounds that cause derepression of the locus to express GFP are identified by enumerating GFP positive cells using a laser-scanning microplate cytometer. […] Compounds active in the parental c127i cells are likely fluorescent.
# NCGC Assay Protocol Summary: Three hundred cells in 5 uL per well were dispensed into black, clear-bottom 1536-well plates. Twenty-three nL compound was transferred to the assay plate and cells were incubated 30 hours at 37 C. Medium was removed, cells were washed two times with PBS, and fluorescent cells were enumerated as objects between the sizes of 20 to 120 um width and depth using a laser-scanning microplate imager (Acumen Explorer Ex3, TTP Labtech). For further details, see Johnson, RL, Huang, W, Jadhav, A, Austin, CP, Inglese, J, Martinez, ED (2008). A quantitative high-throughput screen identifies potential epigenetic modulators of gene expression. Anal Biochem 375: 237-48.
smiles,measurement,value
O=C1NC(=O)N(CCc2ccc(F)cc2)C(=O)/C1=C/C=C/c1ccccc1,fluorescent cell count,3%
